# Source: PubChem BioAssay (NCATS)
# Inconclusive results are not listed. A call without a number means that no potency is given here. Activity calls are given as the source filed them. Unless noted, the call rests on the fitted dose curve; in most records, active means well fitted curve in the direction sought with a large enough effect; inconclusive means small, poorly fitted or top-dose-only effect, or another doubt; inactive means no such curve, though single readings can be large; an effect the other way counts as inactive or inconclusive.
# Experiments:
# [1] = target: Cytochrome P450 1A2 (Homo sapiens) (UniProt P05177); test: p450-cyp1a2 (AID 410; calls by dose curve)
# Cytochrome P450 1A2 (Homo sapiens), sequence (P05177 whole entry, looked up): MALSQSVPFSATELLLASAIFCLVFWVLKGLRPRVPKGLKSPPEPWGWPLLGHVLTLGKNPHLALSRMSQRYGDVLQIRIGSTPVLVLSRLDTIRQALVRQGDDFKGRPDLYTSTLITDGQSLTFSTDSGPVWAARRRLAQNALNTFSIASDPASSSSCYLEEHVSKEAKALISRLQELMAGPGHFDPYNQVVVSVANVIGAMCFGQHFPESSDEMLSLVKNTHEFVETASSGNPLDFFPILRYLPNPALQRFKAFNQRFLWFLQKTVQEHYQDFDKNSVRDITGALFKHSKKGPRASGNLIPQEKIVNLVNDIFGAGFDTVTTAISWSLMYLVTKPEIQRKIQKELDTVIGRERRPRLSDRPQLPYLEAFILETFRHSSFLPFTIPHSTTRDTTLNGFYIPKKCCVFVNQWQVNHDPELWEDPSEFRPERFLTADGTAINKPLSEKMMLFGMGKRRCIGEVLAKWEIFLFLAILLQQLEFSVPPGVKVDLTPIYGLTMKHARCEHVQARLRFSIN
# In short: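 Luminescent demethylation readout: Luciferin-ME (100uM, equal to Km) turned over by 20nM CYP1A2 for 60 min at room temperature after NADPH regeneration addition, following 10 min compound preincubation. Normalization used 57 uM furafylline as full inhibition.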
# [2] = target: Mitogen-activated protein kinase 10 (Mus musculus) (UniProt Q61831); test: JNK3 AlphaScreen Assay (AID 530; active means well fitted curve in either direction with a large enough effect, not every such curve was filed as active;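 further: kinase came from lysate of stimulated human HepG2 cells; signal reports phosphorylation of biotinylated GST-cJun 1-79 at Ser73 with 10 µM ATP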)
# In short: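 Phosphorylation of biotinylated GST-cJun(1-79) at Ser73 is measured by AlphaScreen proximity luminescence. Enzyme is JNK3 in HepG2 lysates activated with interleukin-1beta and tumor necrosis factor alpha; ATP is 10 uM final.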
# [3] = target: 3',5'-cyclic-AMP phosphodiesterase 4B (Homo sapiens) (UniProt Q07343); test: qHTS Assay for Inhibitors of PDE-IV (AID 607; active means well fitted activation curve with a large enough effect in the main read-out, with a control signal flat, not every such curve was filed as active)
# 3',5'-cyclic-AMP phosphodiesterase 4B (Homo sapiens), sequence (Q07343 whole entry, looked up): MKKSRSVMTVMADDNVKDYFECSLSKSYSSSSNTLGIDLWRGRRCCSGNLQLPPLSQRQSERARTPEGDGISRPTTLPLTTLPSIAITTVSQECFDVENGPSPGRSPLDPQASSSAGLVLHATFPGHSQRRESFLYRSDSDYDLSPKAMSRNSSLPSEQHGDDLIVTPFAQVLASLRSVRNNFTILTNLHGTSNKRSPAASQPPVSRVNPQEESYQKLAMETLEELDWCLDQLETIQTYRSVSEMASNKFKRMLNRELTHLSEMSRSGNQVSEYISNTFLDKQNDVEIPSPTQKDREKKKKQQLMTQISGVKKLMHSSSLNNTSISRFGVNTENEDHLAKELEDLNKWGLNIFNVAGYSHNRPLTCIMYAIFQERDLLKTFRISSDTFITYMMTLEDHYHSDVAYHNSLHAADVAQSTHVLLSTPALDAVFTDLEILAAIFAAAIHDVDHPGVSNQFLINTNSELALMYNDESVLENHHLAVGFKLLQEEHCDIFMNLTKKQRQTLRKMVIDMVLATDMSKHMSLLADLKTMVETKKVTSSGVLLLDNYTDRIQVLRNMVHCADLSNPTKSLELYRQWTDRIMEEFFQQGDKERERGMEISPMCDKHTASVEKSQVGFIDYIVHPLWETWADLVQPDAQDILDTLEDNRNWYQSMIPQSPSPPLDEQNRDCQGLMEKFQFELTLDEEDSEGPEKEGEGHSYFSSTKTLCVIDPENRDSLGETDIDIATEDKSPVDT
# In short: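 ACTOne HEK293 cells carry a modified cAMP-gated CNG channel and express endogenous PDE4; plated 1000 cells/well, compounds up to 22.9 uM final. Membrane-potential dye fluorescence (ex 535/em 590) was read; parental cells received 10 uM forskolin + 100 uM RO 20-1724.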
# [4] = target: Cytochrome P450 3A4 (Homo sapiens) (UniProt P08684); test: qHTS Assay for Inhibitors and Substrates of Cytochrome P450 3A4 (AID 884); further: nearly all actives have a fitted effect of over 50% in size
# Cytochrome P450 3A4 (Homo sapiens), sequence (P08684 whole entry, looked up): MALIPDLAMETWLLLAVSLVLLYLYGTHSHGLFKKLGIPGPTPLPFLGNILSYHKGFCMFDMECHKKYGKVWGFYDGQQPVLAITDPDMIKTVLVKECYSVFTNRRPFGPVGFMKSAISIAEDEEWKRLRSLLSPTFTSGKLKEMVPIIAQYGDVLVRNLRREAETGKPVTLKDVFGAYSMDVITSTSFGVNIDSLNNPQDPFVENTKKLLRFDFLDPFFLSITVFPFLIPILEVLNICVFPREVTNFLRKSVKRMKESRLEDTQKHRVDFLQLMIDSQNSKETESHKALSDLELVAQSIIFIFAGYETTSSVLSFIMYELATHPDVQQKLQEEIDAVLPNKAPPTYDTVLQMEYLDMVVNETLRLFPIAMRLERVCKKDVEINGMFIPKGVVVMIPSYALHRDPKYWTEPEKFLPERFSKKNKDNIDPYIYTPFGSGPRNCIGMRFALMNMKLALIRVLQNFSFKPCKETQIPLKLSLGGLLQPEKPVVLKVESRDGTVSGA
# In short: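 Luminescent readout of luciferin produced by CYP3A4 (20 nM) dealkylation of Luciferin-PPXE, 25 uM (its KM). NADPH-driven reaction ran 60 min at RT after 10 min compound preincubation; data scaled to 57 uM ketoconazole as 100% inhibition.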
# [5] = target: Cytochrome P450 3A4 (Homo sapiens) (UniProt P08684); test: qHTS Assay for Activators of Cytochrome P450 3A4 (AID 885); further: potency means the concentration at half of the fitted maximal effect; nearly all actives have a fitted effect of over 65% in size
# In short: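 CYP3A4 activity: Luciferin-PPXE O-dealkylation, 25uM substrate, 200mM KPO4, RT throughout. Read-out is luciferase luminescence; higher values reflect activation.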
# [6] = target: Cytochrome P450 2D6 (Homo sapiens) (UniProt P10635); test: qHTS Assay for Inhibitors and Substrates of Cytochrome P450 2D6 (AID 891); further: potency means the concentration at half of the fitted maximal effect; nearly all actives have a fitted effect of over 60% in size
# Cytochrome P450 2D6 (Homo sapiens), sequence (P10635 whole entry, looked up): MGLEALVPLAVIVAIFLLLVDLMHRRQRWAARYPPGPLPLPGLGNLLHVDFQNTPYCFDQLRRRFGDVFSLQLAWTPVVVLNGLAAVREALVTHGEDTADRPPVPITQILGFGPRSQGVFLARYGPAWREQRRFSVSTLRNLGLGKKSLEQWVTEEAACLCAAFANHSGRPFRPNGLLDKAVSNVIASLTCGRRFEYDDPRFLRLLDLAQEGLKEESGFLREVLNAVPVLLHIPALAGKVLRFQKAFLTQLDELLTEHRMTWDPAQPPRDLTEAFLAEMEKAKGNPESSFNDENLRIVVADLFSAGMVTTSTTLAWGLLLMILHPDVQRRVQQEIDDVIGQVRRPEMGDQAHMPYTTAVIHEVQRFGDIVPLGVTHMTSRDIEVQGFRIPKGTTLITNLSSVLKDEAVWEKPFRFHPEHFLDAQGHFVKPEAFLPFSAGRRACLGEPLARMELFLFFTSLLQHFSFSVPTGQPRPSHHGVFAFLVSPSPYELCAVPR
# In short: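 Luminescent read-out of luciferin formed by 5 nM human CYP2D6 demethylating 30 uM Luciferin-ME EGE (Km level) over 60 min at room temperature after NADPH regeneration addition. Data normalized to full inhibition by 1.43 uM quinidine.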
# [7] = qHTS Assay for Lipid Storage Modulators (AID 1519; calls by dose curve); conditions: Drosophila S3 cells, BODIPY lipid droplet/cell ratio, laser cytometry, cells loaded with oleic acid
# In short: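 Cells seeded at 5,000 per well were treated with compounds over a concentration series and loaded with oleic acid (400 uM, as added). Lipid droplet fluorescence (488 nm excitation, 500-530 nm channel) was read by laser-scanning cytometry and normalized to 20 uM Triacsin C.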
# [8] = target: ATP-dependent 6-phosphofructokinase (Trypanosoma brucei brucei) (UniProt O15648); test: qHTS Assay to Find Inhibitors of T. brucei phosphofructokinase: hit validation (AID 492961);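 further: luminescence reports ADP formed as PFK phosphorylates fructose-6-phosphate with ATP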
# ATP-dependent 6-phosphofructokinase (Trypanosoma brucei brucei), sequence (O15648 whole entry, looked up): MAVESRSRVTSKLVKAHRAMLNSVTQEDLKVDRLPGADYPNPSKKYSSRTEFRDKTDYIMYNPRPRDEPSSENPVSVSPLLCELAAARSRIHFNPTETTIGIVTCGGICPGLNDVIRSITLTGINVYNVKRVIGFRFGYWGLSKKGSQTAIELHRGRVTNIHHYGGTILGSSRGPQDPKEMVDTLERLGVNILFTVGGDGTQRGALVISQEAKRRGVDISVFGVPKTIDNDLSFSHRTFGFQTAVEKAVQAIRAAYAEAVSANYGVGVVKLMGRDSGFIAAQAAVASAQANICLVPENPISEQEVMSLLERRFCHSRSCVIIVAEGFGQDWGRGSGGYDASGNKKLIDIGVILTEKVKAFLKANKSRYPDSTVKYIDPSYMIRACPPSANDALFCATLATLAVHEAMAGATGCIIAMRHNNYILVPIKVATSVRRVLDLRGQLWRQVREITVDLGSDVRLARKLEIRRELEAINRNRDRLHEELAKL
# In short: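 PFK 1.25 nM, F6P 0.5 mM, ATP 0.1 mM, MgCl2 5 mM, 0.1 M TEA pH 8.0, Tween20 0.01%, BSA 0.1%; 45 min RT. ADP-Glo two-step detection, luminescence. qHTS titration; curve fitting with curve-class categorization.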
# [9] = target: Ubiquitin carboxyl-terminal hydrolase 1 (Homo sapiens) (UniProt O94782); test: Inhibitors of USP1/UAF1: Pilot qHTS (AID 504865);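 further: rhodamine fluorescence freed from ubiquitin-rhodamine substrate followed over time; top concentration of the series differs between compounds; nearly all actives have a fitted effect of over 35% in size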
# Ubiquitin carboxyl-terminal hydrolase 1 (Homo sapiens), sequence (O94782 whole entry, looked up): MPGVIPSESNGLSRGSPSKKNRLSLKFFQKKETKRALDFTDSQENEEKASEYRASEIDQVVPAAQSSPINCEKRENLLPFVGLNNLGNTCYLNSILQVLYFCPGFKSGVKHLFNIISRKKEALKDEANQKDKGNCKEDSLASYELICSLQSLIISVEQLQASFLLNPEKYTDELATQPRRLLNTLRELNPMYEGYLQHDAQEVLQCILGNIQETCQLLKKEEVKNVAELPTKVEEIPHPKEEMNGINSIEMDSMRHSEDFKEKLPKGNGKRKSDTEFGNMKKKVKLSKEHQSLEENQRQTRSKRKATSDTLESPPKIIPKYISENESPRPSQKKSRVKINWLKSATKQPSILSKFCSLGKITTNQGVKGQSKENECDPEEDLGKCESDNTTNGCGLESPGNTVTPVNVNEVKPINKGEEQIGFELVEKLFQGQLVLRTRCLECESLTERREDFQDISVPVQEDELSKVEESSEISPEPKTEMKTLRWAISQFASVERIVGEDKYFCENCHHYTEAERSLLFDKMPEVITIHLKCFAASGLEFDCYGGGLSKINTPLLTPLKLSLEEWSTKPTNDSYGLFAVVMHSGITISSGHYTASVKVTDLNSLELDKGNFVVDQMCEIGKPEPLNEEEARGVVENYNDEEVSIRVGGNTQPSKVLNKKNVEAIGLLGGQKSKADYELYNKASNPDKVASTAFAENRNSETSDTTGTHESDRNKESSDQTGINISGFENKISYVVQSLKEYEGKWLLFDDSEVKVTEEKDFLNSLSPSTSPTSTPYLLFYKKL
# In short: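 In 50mM HEPES pH 7.8 containing 0.5mM EDTA, 1mM TCEP, 0.1 mg/ml BSA and 0.01% Tween-20, 1nM USP1/UAF1 is exposed to compound for 15 min, then Ub-Rho (150nM final) is added and fluorescence is read over time.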
# [10] = target: DNA dC->dU-editing enzyme APOBEC-3G (Homo sapiens) (UniProt Q9HC16); test: qHTS for inhibitors of Vif-A3G interactions: Validation (AID 588379)
# DNA dC->dU-editing enzyme APOBEC-3G (Homo sapiens), sequence (Q9HC16 whole entry, looked up): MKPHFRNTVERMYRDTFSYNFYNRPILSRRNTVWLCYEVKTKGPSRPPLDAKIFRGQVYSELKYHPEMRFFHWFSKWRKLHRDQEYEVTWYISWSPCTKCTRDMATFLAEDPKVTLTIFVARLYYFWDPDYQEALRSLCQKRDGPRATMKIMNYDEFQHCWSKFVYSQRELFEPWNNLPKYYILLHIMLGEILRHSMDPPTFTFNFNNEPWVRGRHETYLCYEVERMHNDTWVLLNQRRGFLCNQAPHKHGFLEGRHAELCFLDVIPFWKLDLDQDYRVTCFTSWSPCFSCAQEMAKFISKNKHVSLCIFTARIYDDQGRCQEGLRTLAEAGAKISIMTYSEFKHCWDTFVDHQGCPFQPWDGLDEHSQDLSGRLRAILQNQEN
# In short: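 Yellow fluorescence (Ex 488, Em 500-530) of Vif-coexpressing HeLa A3G-eYFP cells, scanned by Acumen cytometer, reports blocked A3G degradation. Cells plated at 700/well overnight at 37 deg C before compound addition, then a further overnight compound incubation at 37 deg C.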
# [11] = target: Luciferin 4-monooxygenase (Photinus pyralis) (UniProt P08659); test: Biochemical firefly luciferase enzyme assay for NPC (AID 624030);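 further: purified P. pyralis luciferase at 10 nM with luciferin and ATP substrate; nearly all actives have a fitted effect of over 70% in size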
# Luciferin 4-monooxygenase (Photinus pyralis), sequence (P08659 whole entry, looked up): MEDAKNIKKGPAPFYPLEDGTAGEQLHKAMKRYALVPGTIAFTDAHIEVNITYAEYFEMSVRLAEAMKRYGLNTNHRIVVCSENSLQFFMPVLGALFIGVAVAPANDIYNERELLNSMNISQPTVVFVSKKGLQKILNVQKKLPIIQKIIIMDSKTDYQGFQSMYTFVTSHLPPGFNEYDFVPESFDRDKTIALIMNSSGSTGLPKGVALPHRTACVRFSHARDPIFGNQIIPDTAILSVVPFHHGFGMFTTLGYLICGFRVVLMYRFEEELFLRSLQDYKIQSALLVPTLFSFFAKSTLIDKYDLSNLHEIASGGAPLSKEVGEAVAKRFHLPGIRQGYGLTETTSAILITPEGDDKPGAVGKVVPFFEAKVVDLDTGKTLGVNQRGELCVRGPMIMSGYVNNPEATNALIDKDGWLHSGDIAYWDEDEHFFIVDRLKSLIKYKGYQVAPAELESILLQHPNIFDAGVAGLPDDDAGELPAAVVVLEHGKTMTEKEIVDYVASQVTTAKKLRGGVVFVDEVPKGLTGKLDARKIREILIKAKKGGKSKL
# In short: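 Counter-screen for direct inhibition of the luciferase enzyme by approved-drug library compounds, run at 10 nM enzyme in 50 mM Tris acetate (final). Luminescence was read within 5 min of enzyme-buffer addition and normalized to PTC124 versus DMSO (0%).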
# [12] = S16 Schwann cell viability assay (CellTiter-Glo assay) (AID 624031);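 further: native untransfected S16 rat Schwann cells; cellular ATP luminescence as a viability measure; nearly all actives have a fitted effect of over 70% in size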
# In short: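 Cells were seeded at 500-750 per well in phenol red-free DMEM with 10% FBS and left overnight. Compounds or DMSO were pinned in, incubation ran 24 h at 37 °C/5% CO2, then CellTiter-Glo reagent was added and luminescence measured.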
# [13] = S16 Schwann cell PMP22 intronic element firefly luciferase assay (AID 624032); further: potency means the concentration at half of the fitted maximal effect; nearly all actives have a fitted effect of over 30% in size
# In short: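 Rat S16 Schwann cells stably carrying a PMP22 intronic element-driven Fluc reporter were seeded overnight, then exposed to compounds for 24 h at 37 °C. Luminescence was normalized to PTC124 (positive control) and DMSO (0% activity).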
# [14] = S16 Schwann cell PMP22 intronic element beta-lactamase assay (AID 624044; calls by dose curve; further: nearly all actives have a fitted effect of over 15% in size)
# In short: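 Beta-lactamase reporter under a PMP22 intronic regulatory element in stable S16 rat Schwann cells; 24 h compound exposure. 460 nm blue signal normalized between DMSO (0%) and potassium clavulanate, with 535 nm FRET tracking viability; curves classed by r2 and response.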
# [15] = system: Zika virus NS2B-NS3 protease; test: Primary screen GU AMC qHTS for Zika virus inhibitors (AID 1347154); further: nearly all actives have a fitted effect of over 70% in size
# In short: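 Unlinked Zika NS2B hydrophilic domain/NS3 protease domain noncovalent complex (25 nM final) in 10 mM Tris-HCl pH 8.0, 0.01% Tween 20, with AMC peptide substrate. Fluorescence (ex 340, em 450 nm) change over 15 min, room temperature; percent inhibition fitted to 4-parameter Hill equation.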
# [16] = Confirmatory qHTS for small molecule stabilizers of the endoplasmic reticulum resident proteome: Secreted ER Calcium Modulated Protein (SERCaMP) assay (AID 1508628); further: potency means the concentration at half of the fitted maximal effect; nearly all actives have a fitted effect of over 40% in size
# In short: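 Reporter secretion upon ER calcium depletion (100 nM thapsigargin, 4 h, 37C) is measured as medium luminescence with coelenterazine, after 16 h compound pretreatment of SH-SY5Y-GLuc-SERCaMP cells; primary at three concentrations up to 38.3 uM, follow-up at 11 (up to 76.6 uM).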
# [17] = Cell Viability qHTS for small molecule stabilizers of the endoplasmic reticulum resident proteome (AID 1508629); conditions: cell viability counter-screen, 100 nM thapsigargin for final 4 h;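 further: potency means the concentration at half of the fitted maximal effect; compound exposure about 46 h in total before the viability read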
# 3D7 = test: qHTS profiling for inhibitors of Plasmodium falciparum proliferation (AID 504749); further: nearly all actives have a fitted effect of over 60% in size; conditions: P. falciparum in erythrocytes, SYBR Green DNA, 72 h; series mostly up to 28.7 µM
# In short: (§1)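 Quantitative HTS: compounds pinned into medium, infected erythrocytes added (0.3% parasitemia, 2.5% hematocrit), 72 h culture at 37 C under 5% CO2. Saponin/Triton lysis with SYBR Green I, overnight RT, then fluorescence read.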
# AA1029 = test: as above; conditions: P. falciparum in erythrocytes, SYBR Green DNA, 72 h; series mostly up to 28.7 µM
# In short: as §1
# AS120 = test: as above; conditions: P. falciparum in erythrocytes, SYBR Green DNA, 72 h; series mostly up to 28.7 µM
# In short: as §1
# ATS189 = test: as above; conditions: P. falciparum in erythrocytes, SYBR Green DNA, 72 h; series mostly up to 28.7 µM
# In short: as §1
# ATS95 = test: as above; conditions: P. falciparum in erythrocytes, SYBR Green DNA, 72 h; series mostly up to 28.7 µM
# In short: as §1
# C2A = test: as above; conditions: P. falciparum in erythrocytes, SYBR Green DNA, 72 h; series mostly up to 28.7 µM
# In short: as §1
# CP185 = test: as above; conditions: P. falciparum in erythrocytes, SYBR Green DNA, 72 h; series mostly up to 28.7 µM
# In short: as §1
# CP191 = test: as above; conditions: P. falciparum in erythrocytes, SYBR Green DNA, 72 h; series mostly up to 28.7 µM
# In short: as §1
# CP192 = test: as above; conditions: P. falciparum in erythrocytes, SYBR Green DNA, 72 h; series mostly up to 28.7 µM
# In short: as §1
# CP194 = test: as above; conditions: P. falciparum in erythrocytes, SYBR Green DNA, 72 h; series mostly up to 28.7 µM
# In short: as §1
# CP201 = test: as above; conditions: P. falciparum in erythrocytes, SYBR Green DNA, 72 h; series mostly up to 28.7 µM
# In short: as §1
# CP203 = test: as above; conditions: P. falciparum in erythrocytes, SYBR Green DNA, 72 h; series mostly up to 28.7 µM
# In short: as §1
# CP215 = test: as above; conditions: P. falciparum in erythrocytes, SYBR Green DNA, 72 h; series mostly up to 28.7 µM
# In short: as §1
# CP217 = test: as above; conditions: P. falciparum in erythrocytes, SYBR Green DNA, 72 h; series mostly up to 28.7 µM
# In short: as §1
# CP237 = test: as above; conditions: P. falciparum in erythrocytes, SYBR Green DNA, 72 h; series mostly up to 28.7 µM
# In short: as §1
# CP238 = test: as above; conditions: P. falciparum in erythrocytes, SYBR Green DNA, 72 h; series mostly up to 28.7 µM
# In short: as §1
# CP247 = test: as above; conditions: P. falciparum in erythrocytes, SYBR Green DNA, 72 h; series mostly up to 28.7 µM
# In short: as §1
smiles,measurement,setting,value
CCN(CC)CCO[C@H]1CC[C@@]2(C)C(=CC[C@@H]3[C@H]2CC[C@]2(C)C(=O)CC[C@H]32)C1,Potency,[1],inactive
same,outcome,[2],inactive
same,Potency,[3],inactive
same,Potency,[4],inactive
same,Potency,[5],15.8 µM (active)
same,Potency,[6],0.0794 µM (active)
same,"activity change, negative = inhibition",[7]; at 57.5 µM (top of the series),-3.37% (inactive)
same,max response,[7]; measured here: cell count channel max response,16%
same,max response,[7]; measured here: lipid channel max response,11.9%
same,Potency,[8],inactive
same,Potency,[9],inactive
same,Potency,[10],inactive
same,Potency,[11],inactive
same,Potency,[12],inactive
same,Potency,[13],9.07 µM (active)
same,Potency,[14],inactive
same,Potency,[15],inactive
same,Potency,[16],31.6 µM (active)
same,Potency,[17],12.6 µM (active)
same,Potency,3D7,inactive
same,Potency,AA1029,inactive
same,Potency,AS120,inactive
same,Potency,ATS189,inactive
same,Potency,ATS95,inactive
same,Potency,C2A,inactive
same,Potency,CP185,inactive
same,Potency,CP191,inactive
same,Potency,CP192,inactive
same,Potency,CP194,inactive
same,Potency,CP201,inactive
same,Potency,CP203,inactive
same,Potency,CP215,inactive
same,Potency,CP217,inactive
same,Potency,CP237,inactive
same,Potency,CP238,inactive
same,Potency,CP247,inactive
